This is an account of results in PubChem BioAssay.

“And” between values parts separate entries of the source, which are not always exact repeats. Equal entries are not always repeated. Unmarked numbers belong to inactive results. No rule for the calls is given here.

In this assay the test system is Aerobactin synthetase IucA (Klebsiella pneumoniae hvKP1). Description: Biochemical IucA enzyme inhibition primary screen of the Spectrum library (AID 1346200).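 Also: 100% = wells without compound and 0% = wells lacking enzyme.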 Particulars: malachite green pyrophosphate, A620, at 8 µM, active compounds read low.
Take `CC(C)Cc1ccc(C(C)C(=O)O)cc1` (configuration not stated): the activity remaining was 90.9%. For `CC(=O)O[C@H]1C[C@@H](O)C(C)(C)C2C[C@@H](OC(C)=O)[C@]3(C)C(CC[C@@]4(C)[C@H](c5ccoc5)OC(=O)C5OC543)[C@]21C` (some centres not stated) the value was 104%. On to `CC(=O)Nc1c(I)cc(I)c(C(=O)O)c1I`, for which the activity remaining is 119%. For `CC(C)CCCC(C)[C@H]1CCC2C3CC=C4C[C@@H](O)CC[C@]4(C)C3CC[C@@]21C` (some centres not stated), the activity remaining was 117%. For `CCC(=O)O[C@H]1CCC2C3CCc4cc(O)ccc4C3CC[C@@]21C` (some centres not stated) the value was 101%.

Turning to `CC1(C)O[C@@H]2CC3C4C[C@H](F)C5=CC(=O)C=CC5(C)C4C(O)CC3(C)[C@]2(C(=O)CO)O1` (some centres not stated), the activity remaining is 111%. The same measure for `CCCCCCCCCCCC1=C(O)C(=O)C=C(O)C1=O`: 102%; for `C[N+](C)(C)CCOP(=O)([O-])OP(=O)(O)OC[C@H]1OC(n2ccc(N)nc2=O)[C@H](O)[C@@H]1O` (some centres not stated): 118%. The same measure for `C[C@@H]1CC[C@H]2[C@@H](C)C(O)O[C@@H]3OC4(C)CC[C@@H]1[C@]32OO4` (some centres not stated): 106%; for `NC(Cc1ccc(Cl)cc1)C(=O)O` (configuration not stated): 108%; for `COc1cc2c(cc1OC)-c1cc3ccc(OC)c(OC)c3c[n+]1CC2`: 97.8% and 112%. For `CC1(C)CC[C@]2(C(=O)O)CC[C@]3(C)C(=CCC4[C@@]5(C)CC[C@H](O)[C@@](C)(CO)C5CC[C@]43C)C2C1` (some centres not stated) the value was 97.3%; for `c1ccc(CN(CC2=NCCN2)c2ccccc2)cc1`, 120%; for `C=C(C)C1CC=C(CO)CC1` (configuration not stated), 117%. As for `CC(=O)O[C@H]1C[C@@H](OC(C)=O)C(C)(C)C2C[C@@H](O)[C@]3(C)C(CC[C@@]4(C)[C@H](c5ccoc5)OC(=O)[C@H]5O[C@]543)[C@]21C` (some centres not stated), the activity remaining is 94.5%.

With `N[C@@H](C(=O)O)[C@@H](O)[C@H](O)[C@H](O)CO`, the activity remaining is 120%.

As to `CC(=O)[C@H]1CCC2C3CCC4=CC(=O)CC[C@]4(C)C3CC[C@@]21C` (some centres not stated), the activity remaining was 106%. The same measure for `O=C1CCC(N2C(=O)c3ccccc3C2=O)C(=O)N1` (configuration not stated): 117%. The same measure for `Cc1ccnc(NS(=O)(=O)c2ccc(N)cc2)n1`: 122%; for `CC(C)(Sc1cc(C(C)(C)C)c(O)c(C(C)(C)C)c1)Sc1cc(C(C)(C)C)c(O)c(C(C)(C)C)c1`: 89.7%; for `CC(=O)Oc1cccc(O)c1`: 114%. The same measure for `CC(C)[C@H](N)C(=O)OCCOCn1cnc2c(=O)[nH]c(N)nc21`: 122%; for `COc1ccc(C(=O)CC(=O)c2ccc(C(C)(C)C)cc2)cc1`: 104%; for `CC1(C)OC(=O)NC1=O`: 115%.

Turning to `O=c1cc(-c2cc(O)c(O)c(O)c2)oc2cc(O)cc(O)c12`, the activity remaining is 101%. The same measure for `COCCCOc1cc(C[C@@H](C[C@H](N)[C@@H](O)C[C@H](C(=O)NCC(C)(C)C(N)=O)C(C)C)C(C)C)ccc1OC`: 107%; for `NCC1CCC(C(=O)O)CC1` (configuration not stated): 102%.
